# Results published in PubChem BioAssay (EPA / NIEHS).
# Activity calls are given as the source filed them. How the source made its calls: active means hit-call score of the fitted dose curve at least 0.9, where 1 is the maximum; inactive means score below 0.9.
# Test: ATG_AP_1_CIS: Attagene CIS-FACTORIAL HepG2 Assay for human Activator Protein 1 (AP-1) (AID 2282931)
# Conditions: HepG2 Attagene cis-factorial AP-1 reporter mRNA; actives raise or lower the signal
# Procedure: ATG_CIS is a cell-based, multiplexed-readout assay that uses HepG2, a human liver cell line, with measurements taken at 24 hours after chemical dosing in a 24-well plate.ATG_AP_1_CIS is one of 52 assay component(s) measured or calculated from the ATG_CIS assay. It is designed to make measurements of mRNA induction, a form of inducible reporter, as detected with fluorescence intensity signals by Reverse transcription polymerase chain reaction (RT-PCR) and Capillary electrophoresis technology.Data from the assay component ATG_AP_1_CIS was analyzed into 1 assay endpoint. This assay endpoint, ATG_AP_1_CIS, was analyzed with bidirectional fitting relative to DMSO as the negative control and baseline of activity. Using a type of inducible reporter, measures of mRNA for gain or loss-of-signal activity can be used to understand the reporter gene at the transcription factor-level as they relate to the gene FOS and JUN. Furthermore, this assay endpoint can be referred to as a primary readout, because this assay has produced multiple assay endpoints where this one serves a reporter gene function. To generalize the intended target to other relatable targets, this assay endpoint is annotated to the dna binding intended target family, where the subfamily is basic leucine zipper.
# Human liver HepG2 cells are transiently transfected with multiple reporter transcription units (MRTUs) in 6-well plates using FuGene 6 reagent (Roche; 3 ml FuGene/1 mg DNA). The MRTU constructs are regulated by a cis-regulating element (promoter). […] A major difference between the CIS and TRANS system is that in CIS activities of endogenous TFs are measured, whereas the TRANS assay evaluates changes in activities of exogenous, chimeric NR-Gal4 proteins. […] At the end of 24 hour incubation, total RNA was isolated using TriZol reagent (Invitrogen). The isolated RNA is then reverse-transcribed using oligo(dT) primer and Mo-MLV reverse transcriptase (Invitrogen) with DNAse I (Ambion) treatment for 30 min. The one-tenth of the produced cDNA was amplified by PCR using Taq DNA polymerase (Invitrogen) and two reporter sequence-specific primers. The PCR products were fluorescently labeled by primer extension with 6-arboxyfluorescein (6-FAM) 5'-labeled reporter sequence-specific primer (2 min at 95 C, 20 s at 68 C and 10 min at 72 C) and these products were digested with 5U of HpaI (New England Biolabs) for 2h at 37 C. The fragments were purified using Qiaquick PCR columns (Qiagen), analyzed on an ABI 3130xL genetic analyzer (Applied Biosystems) with peak positions identified by using a set of X-rhodamine (ROX)-labeled MapMarker1000 molecular weight standards (BioVentures). The raw capillary electrophoresis data was processed using Attagraph software (Attagene).
SMILES,outcome,AC50
O=[N+]([O-])c1cc(N(CCO)CCO)ccc1NCCO,inactive,–
OCCN1CCOCC1,inactive,–
CCCO,inactive,–
CC(C)C(=O)OCC=Cc1ccccc1,inactive,–
CCCCOCCOCCOCCO,inactive,–
CC/C=C\C#N,inactive,–
COc1ccc(N)c(C)c1,–,70 µM (active)
CC(=O)OC/C=C(C)/C=C/C=C(C)/C=C/C1=C(C)CCCC1(C)C,–,40.6 µM (active)
CN1CCc2cccc3c2[C@H]1Cc1ccc(O)c(O)c1-3,–,3.75 µM (active)
CNC(=C[N+](=O)[O-])NCCSCc1ccc(CN(C)C)o1,inactive,–
OC[C@H]1O[C@@H](O[C@H]2[C@H](O)[C@@H](O)[C@H](O)O[C@@H]2CO)[C@H](O)[C@@H](O)[C@H]1O,inactive,–
CCCOC(=O)CC,inactive,–
c1ccc2scnc2c1,inactive,–
CCCCOCC(C)OCC(C)O (stereo not given),inactive,–
CCCCCCCC1CCCC1=O (stereo not given),inactive,–
CC(CCO)CC(C)(C)C (stereo not given),inactive,–
O=C1OC2(c3ccc(O)cc3Oc3cc(O)ccc32)c2ccccc21,inactive,–
CN(C)C(=O)Nc1ccccc1,inactive,–
COc1ccc(OC)cc1,inactive,–
NC(N)=NC(N)=NCCc1ccccc1,inactive,–

SMILES,outcome,AC50
COC(=O)c1cccc(C(=O)OC)c1,inactive,–
C=CC(O)CCCCC (stereo not given),inactive,–
CC1=C(C=O)C(C)(C)CCC1,inactive,–
O=S1(=O)CC(Cl)(Cl)C(Cl)(Cl)C1,inactive,–
c1coc(CNc2ncnc3nc[nH]c23)c1,inactive,–
N#CCCNCCC#N,inactive,–
CC(=O)Oc1c(C)c(C)c2c(c1C)CC[C@@](C)(CCC[C@H](C)CCC[C@H](C)CCCC(C)C)O2,inactive,–
CCc1cccc(O)c1,inactive,–
C=COCC1CCC(COC=C)CC1 (stereo not given),inactive,–
CC/C=C\CCCCO,inactive,–
C=C(C)C(=O)OCCN(C)C,inactive,–
O=C(O)c1ccc(C(=O)O)c(C(=O)O)c1,inactive,–
COc1ccccc1NC(=O)CC(C)=O,inactive,–
CC1=CC(O)CC(C)(C)C1 (stereo not given),inactive,–
CC(=O)c1ccc(O)cc1,inactive,–
CC(=O)c1ccc2ccccc2c1,inactive,–
FC(F)(F)c1ccc(Cl)c(Cl)c1,inactive,–
[Na+],inactive,–
N#CCCCC(C#N)CCC#N (stereo not given),inactive,–
CCCCOCCOCCO,inactive,–
